Test results: the supplement of paper PMC12024529

These compounds were tested on HEK293 WT BDD-FVIII-Gluc (assay: secreted FVIII-Gluc luciferase Z-score vs DMSO control; higher = more FVIII-Gluc secretion). Conditions: 5 µM.
Protocol: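 Natural plant-compound library (480 compounds, ST catalogue IDs) screened on HEK293 cells stably expressing WT BDD-FVIII-Gaussia luciferase fusion at 5 µM. Secreted Gluc activity in the medium is given as a Z-score relative to DMSO controls.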
COC(=O)C1C2CC3c4[nH]c5cc(OC)ccc5c4CCN3CC2CC(OC(=O)c2cc(OC)c(OC)c(OC)c2)C1OC (centres undefined) was tested, and the “secreted FVIII-Gluc luciferase Z-score” value was -0.436. Nc1ccccc1C(=O)CC(N)C(=O)O (centres undefined) was tested, and the “secreted FVIII-Gluc luciferase Z-score” value was -1.11. In the case of O=c1ccc2cc3ccoc3cc2o1, the “secreted FVIII-Gluc luciferase Z-score” value was -0.26. With O=C1c2c(O)cc(O)cc2OC(c2ccc(O)c(O)c2)C1O (centres undefined) the “secreted FVIII-Gluc luciferase Z-score” value was -0.135. CC12CCC3c4ccc(O)cc4CCC3C1CCC2=O (centres undefined) was tested, and the “secreted FVIII-Gluc luciferase Z-score” value was 0.301. With CC[C@]12CCCN3CCc4c(n(c5ccccc45)C(=O)C1)C32 (some centres undefined) the “secreted FVIII-Gluc luciferase Z-score” value was 0.363. For COc1cc2cc3c4c(cc(OC)c(OC)c4c2cc1OC)CCN3C, the “secreted FVIII-Gluc luciferase Z-score” value was 0.0768. In the case of COC(=O)[C@@H]1C(O)CCC2CN3CCc4c([nH]c5ccccc45)C3CC21 (some centres undefined), the “secreted FVIII-Gluc luciferase Z-score” value was 0.187. CN1CCC[C@H]1c1cccnc1 was tested, and the “secreted FVIII-Gluc luciferase Z-score” value was 0.197. With COc1c2ccoc2nc2c(OC)c(OCC(O)C(C)(C)O)ccc12 (centres undefined) the “secreted FVIII-Gluc luciferase Z-score” value was 0.695. With COc1c(O)cc2oc3cc(O)c(CC=C(C)C)c(O)c3c(=O)c2c1CC=C(C)C the “secreted FVIII-Gluc luciferase Z-score” value was 0.316. CC(=O)O[C@H]1C(=O)[C@@]2(C)C([C@H](OC(=O)c3ccccc3)[C@]3(O)C[C@H](OC(=O)[C@@H](O)[C@@H](NC(=O)c4ccccc4)c4ccccc4)C(C)=C1C3(C)C)[C@]1(OC(C)=O)CO[C@@H]1C[C@@H]2O (some centres undefined) was tested, and the “secreted FVIII-Gluc luciferase Z-score” value was -3.56. COc1cc([C@@H]2c3cc4c(cc3C(OC3OC5COC(C)OC5C(O)C3O)C3COC(=O)[C@@H]32)OCO4)cc(OC)c1O (some centres undefined) was tested, and the “secreted FVIII-Gluc luciferase Z-score” value was -6.37. With O=c1cc(CO)occ1O the “secreted FVIII-Gluc luciferase Z-score” value was 0.0386. O=C(CCc1ccc(O)cc1)c1c(O)cc(O)cc1O was tested, and the “secreted FVIII-Gluc luciferase Z-score” value was -0.769. For CC(=O)N1C=C(C2CCCCN2)CCC1 (centres undefined), the “secreted FVIII-Gluc luciferase Z-score” value was 0.76. CC(C)=CCc1c(O)cc(O)c2c1O[C@H](c1ccccc1)CC2=O was tested, and the “secreted FVIII-Gluc luciferase Z-score” value was -0.692. With NCCc1cnc[nH]1 the “secreted FVIII-Gluc luciferase Z-score” value was 0.378. With COc1cc(CNC(=O)CCCC/C=C/C(C)C)ccc1O the “secreted FVIII-Gluc luciferase Z-score” value was -0.484. For COc1cc2c(C)c3c4c(cc(OC)c(OC)c4c2cc1OC)CCN3C, the “secreted FVIII-Gluc luciferase Z-score” value was -1.2. With O=c1cc(-c2ccc(O)c(O)c2)oc2cc(OC3OC(CO)C(O)C(O)C3O)cc(O)c12 (centres undefined) the “secreted FVIII-Gluc luciferase Z-score” value was -0.168. C[S+]([O-])CCC(N)C(=O)O (centres undefined) was tested, and the “secreted FVIII-Gluc luciferase Z-score” value was 1.1. With COc1ccc2oc(-c3cccc(OC)c3OC)cc(=O)c2c1 the “secreted FVIII-Gluc luciferase Z-score” value was 0.436. For CN1CCc2cc3c(cc2C(=O)Cc2ccc4c(c2C1)OCO4)OCO3, the “secreted FVIII-Gluc luciferase Z-score” value was -0.0429. With Cc1cc(=O)oc2cc(O[C@@H]3O[C@H](C(=O)O)[C@@H](O)[C@H](O)[C@H]3O)ccc12 the “secreted FVIII-Gluc luciferase Z-score” value was 0.123. With CC1=C(C/C=C(\C)CCCC(C)CCCC(C)CCCC(C)C)C(=O)c2ccccc2C1=O (centres undefined) the “secreted FVIII-Gluc luciferase Z-score” value was 0.33. With CC(C)=CCC/C(C)=C\COc1c2ccoc2cc2oc(=O)ccc12 the “secreted FVIII-Gluc luciferase Z-score” value was -0.466. COc1cccc(-c2oc3ccccc3c(=O)c2O)c1 was tested, and the “secreted FVIII-Gluc luciferase Z-score” value was 0.776. With O=c1cc(-c2cccc(O)c2)oc2c(O)c(O)ccc12 the “secreted FVIII-Gluc luciferase Z-score” value was -0.194. In the case of O=c1cc(-c2ccccc2)oc2c1ccc1ccccc12, the “secreted FVIII-Gluc luciferase Z-score” value was 0.373. With COc1c(-c2ccccc2)oc2c(ccc3occc32)c1=O the “secreted FVIII-Gluc luciferase Z-score” value was 0.489. In the case of N[C@@H](Cc1c[nH]cn1)C(=O)O, the “secreted FVIII-Gluc luciferase Z-score” value was 0.64. With O=c1oc2c(O)c(O)cc3c(=O)oc4c(O)c(O)cc1c4c23 the “secreted FVIII-Gluc luciferase Z-score” value was 0.53. O=C(/C=C/c1ccc(O)cc1)c1c(O)cc(O)cc1O was tested, and the “secreted FVIII-Gluc luciferase Z-score” value was 0.157. In the case of COc1ccc2c(OC)c3ccoc3nc2c1OC, the “secreted FVIII-Gluc luciferase Z-score” value was 0.816. With CC1CC2(C)Oc3ccccc3C3OCC1(COC(=O)Nc1ccccc1)C(C)C32 (centres undefined) the “secreted FVIII-Gluc luciferase Z-score” value was -0.945. CC(=O)Oc1ccc(/C=C/C(=O)CC2OC(Oc3cc(OC(C)=O)c4c(c3)O[C@@H](c3ccc(OC(C)=O)cc3)CC4=O)C(OC(C)=O)C(OC(C)=O)C2OC(C)=O)cc1 (some centres undefined) was tested, and the “secreted FVIII-Gluc luciferase Z-score” value was 0.201. With O=c1ccn([C@@H]2O[C@H](CO)[C@@H](O)[C@H]2O)c(=O)[nH]1 the “secreted FVIII-Gluc luciferase Z-score” value was 0.943. COc1ccc(C2CC(=O)c3c(O)cc(OC4OC(COC5OC(C)C(O)C(O)C5O)C(O)C(O)C4O)cc3O2)cc1O (centres undefined) was tested, and the “secreted FVIII-Gluc luciferase Z-score” value was 0.438.
